# Results: the supplement of paper PMC6555819
# How the values were obtained:
# Assay in all cases: PBM binding z-score (relative to random genomic background probes); higher = stronger binding; sequences stand for … in GC…GCGATTGACAGCGTAGAATGAAGG
# [1] = system: FXR:RXRa (NR concentration 270 nM, RXRa partner concentration 90 nM)
# Method in brief: (§1)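 Random background probes are the reference for binding z-scores. These scores derive from regression-normalized fluorescence on custom Agilent 4×180K protein-binding microarrays incubated 1 h with ligand-free nuclear receptor dimers. Binding was detected with antibodies against each partner (one per run).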
# [2] = system: LXRa:RXRa (NR concentration 270 nM, RXRa partner concentration 90 nM)
# Method in brief: as §1
# [3] = system: LXRa homodimer (NR concentration 270 nM)
# Method in brief: as §1
# [4] = system: LXRb:RXRa (NR concentration 270 nM, RXRa partner concentration 90 nM)
# Method in brief: as §1
# [5] = system: LXRb homodimer (NR concentration 270 nM)
# Method in brief: as §1
# [6] = system: PPARa:RXRa (NR concentration 270 nM, RXRa partner concentration 90 nM)
# Method in brief: as §1
# [7] = system: PPARg:RXRa (NR concentration 180 nM, RXRa partner concentration 90 nM)
# Method in brief: as §1
# [8] = system: PPARg:RXRa 270nM:90nM, anti-RXR (NR concentration 270 nM, RXRa partner concentration 90 nM)
# Method in brief: as §1
# [9] = system: PPARg:RXRa 30nM:10nM, anti-RXR (NR concentration 30 nM, RXRa partner concentration 10 nM)
# Method in brief: as §1
# [10] = system: PPARg:RXRa 90nM:30nM, anti-RXR (NR concentration 90 nM, RXRa partner concentration 30 nM)
# Method in brief: as §1
sequence,measurement,setting,value
CAAACTAGGTAACCGGAAGGTCAAAGTCCGCATG,PBM binding z-score,[1],4.07
same,PBM binding z-score,[2],3.94
same,PBM binding z-score,[3],3.88
same,PBM binding z-score,[4],3.43
same,PBM binding z-score,[5],0.672
same,PBM binding z-score,[6],4.48
same,PBM binding z-score,[7],4.83
same,PBM binding z-score,[8],4.98
same,PBM binding z-score,[9],2.22
same,PBM binding z-score,[10],4.2
TCTTGTAGATTAGCAGGTTAAGAAAGCTGGCCAA,PBM binding z-score,[1],0.383
same,PBM binding z-score,[2],0.641
same,PBM binding z-score,[3],0.135
same,PBM binding z-score,[4],0.57
same,PBM binding z-score,[5],-0.424
same,PBM binding z-score,[6],0.897
same,PBM binding z-score,[7],-0.494
same,PBM binding z-score,[8],1.4
same,PBM binding z-score,[9],2.55
same,PBM binding z-score,[10],2.07
CAATCTAGGTCAAGAGGTCAAAGTCCGCTTCCCG,PBM binding z-score,[1],7.07
same,PBM binding z-score,[2],6.49
same,PBM binding z-score,[3],6.61
same,PBM binding z-score,[4],5.64
same,PBM binding z-score,[5],2.31
same,PBM binding z-score,[6],6.48
same,PBM binding z-score,[7],10.2
same,PBM binding z-score,[8],8.66
same,PBM binding z-score,[9],7.43
same,PBM binding z-score,[10],9.5
GCTCGGAGGACACGGTCAGAGCTTTGTCCGTAGA,PBM binding z-score,[1],-0.337
same,PBM binding z-score,[2],-0.705
same,PBM binding z-score,[3],-0.568
same,PBM binding z-score,[4],-0.918
same,PBM binding z-score,[5],-1.3
same,PBM binding z-score,[6],-0.523
same,PBM binding z-score,[7],-0.859
same,PBM binding z-score,[8],-0.893
same,PBM binding z-score,[9],-1.3
same,PBM binding z-score,[10],-1.06
ACTTACGGGTCAACGAGGTTGTAGCACGCGTATA,PBM binding z-score,[1],6.76
same,PBM binding z-score,[2],4.66
same,PBM binding z-score,[3],0.172
same,PBM binding z-score,[4],4
same,PBM binding z-score,[5],0.502
same,PBM binding z-score,[6],5.6
same,PBM binding z-score,[7],5.04
same,PBM binding z-score,[8],4.93
same,PBM binding z-score,[9],1.89
same,PBM binding z-score,[10],3.69
CCTACTGGGCCATTCAGAGGTCCTTGATCATATG,PBM binding z-score,[1],-0.359
same,PBM binding z-score,[2],-0.572
same,PBM binding z-score,[3],-0.215
same,PBM binding z-score,[4],-0.597
same,PBM binding z-score,[5],-0.529
same,PBM binding z-score,[6],0.27
same,PBM binding z-score,[7],0.118
same,PBM binding z-score,[8],0.194
same,PBM binding z-score,[9],-0.728
same,PBM binding z-score,[10],-0.16
TCATATAGGTAAGCAGGTGAAAGTCCGTAAGTTA,PBM binding z-score,[1],0.125
same,PBM binding z-score,[2],0.178
same,PBM binding z-score,[3],-0.0439
same,PBM binding z-score,[4],0.39
same,PBM binding z-score,[5],-0.523
same,PBM binding z-score,[6],1.74
same,PBM binding z-score,[7],2.16
same,PBM binding z-score,[8],3.14
same,PBM binding z-score,[9],3.46
same,PBM binding z-score,[10],3.36
TCATATAGGTATATGCTAGGTGAAAGTCCGATCT,PBM binding z-score,[1],0.567
same,PBM binding z-score,[2],0.913
same,PBM binding z-score,[3],0.175
same,PBM binding z-score,[4],0.545
same,PBM binding z-score,[5],-0.249
same,PBM binding z-score,[6],0.818
same,PBM binding z-score,[7],0.703
same,PBM binding z-score,[8],1.78
same,PBM binding z-score,[9],3.31
same,PBM binding z-score,[10],2.54
ACTAGCAGGCCAAGTTTGGGTGACTCAAACAAAG,PBM binding z-score,[1],-0.397
same,PBM binding z-score,[2],-0.73
same,PBM binding z-score,[3],-0.818
same,PBM binding z-score,[4],-0.554
same,PBM binding z-score,[5],-0.715
same,PBM binding z-score,[6],-0.036
same,PBM binding z-score,[7],-0.341
same,PBM binding z-score,[8],-0.319
same,PBM binding z-score,[9],-0.347
same,PBM binding z-score,[10],-0.213
GGAACGAGTGCATTCGAGTTGATAGCATGGCGAT,PBM binding z-score,[1],-0.159
same,PBM binding z-score,[2],0.374
same,PBM binding z-score,[3],-0.89
same,PBM binding z-score,[4],-0.659
same,PBM binding z-score,[5],-1.1
same,PBM binding z-score,[6],-0.426
same,PBM binding z-score,[7],0.302
same,PBM binding z-score,[8],-0.652
same,PBM binding z-score,[9],-0.79
same,PBM binding z-score,[10],-1.09
GATACACGGTCAGCTAGAGGCCAGAGTATGGAAA,PBM binding z-score,[1],-0.145
same,PBM binding z-score,[2],-0.145
same,PBM binding z-score,[3],-0.281
same,PBM binding z-score,[4],-0.57
same,PBM binding z-score,[5],-0.753
same,PBM binding z-score,[6],-0.296
same,PBM binding z-score,[7],0.351
same,PBM binding z-score,[8],-0.323
same,PBM binding z-score,[9],-0.383
same,PBM binding z-score,[10],-0.205
TAGCCTAGGTCAGATCGGGCCAGTATCCGCTATA,PBM binding z-score,[1],2
same,PBM binding z-score,[2],1.05
same,PBM binding z-score,[3],-0.375
same,PBM binding z-score,[4],0.765
same,PBM binding z-score,[5],-0.472
same,PBM binding z-score,[6],1.69
same,PBM binding z-score,[7],0.405
same,PBM binding z-score,[8],0.707
same,PBM binding z-score,[9],-0.351
same,PBM binding z-score,[10],-0.0749
CGTCCAAGGTTAATGCTAGGTCAGTGAAAGCATT,PBM binding z-score,[1],1.98
same,PBM binding z-score,[2],4.46
same,PBM binding z-score,[3],1.76
same,PBM binding z-score,[4],2.28
same,PBM binding z-score,[5],-0.518
same,PBM binding z-score,[6],2.21
same,PBM binding z-score,[7],0.161
same,PBM binding z-score,[8],0.685
same,PBM binding z-score,[9],-0.233
same,PBM binding z-score,[10],0.133
TCAGACAGGTGAAGGTAACACAGGTACGCAGTCG,PBM binding z-score,[1],1.04
same,PBM binding z-score,[2],1.17
same,PBM binding z-score,[3],0.113
same,PBM binding z-score,[4],1.01
same,PBM binding z-score,[5],0.0867
same,PBM binding z-score,[6],1.53
same,PBM binding z-score,[7],1.29
same,PBM binding z-score,[8],2.67
same,PBM binding z-score,[9],3.9
same,PBM binding z-score,[10],3.28
CCTGCTAGGTCATGGTCAACTAATCTACAGTATG,PBM binding z-score,[1],3.72
same,PBM binding z-score,[2],2.85
same,PBM binding z-score,[3],0.245
same,PBM binding z-score,[4],1.98
same,PBM binding z-score,[5],-0.184
same,PBM binding z-score,[6],3.72
same,PBM binding z-score,[7],2.81
same,PBM binding z-score,[8],3.17
same,PBM binding z-score,[9],0.82
same,PBM binding z-score,[10],1.92
CAGCCTAGGTCAGGGCCAGTACAGGAGGAACGTT,PBM binding z-score,[1],1.53
same,PBM binding z-score,[2],0.993
same,PBM binding z-score,[3],-0.276
same,PBM binding z-score,[4],0.431
same,PBM binding z-score,[5],-1.11
same,PBM binding z-score,[6],2.09
same,PBM binding z-score,[7],0.833
same,PBM binding z-score,[8],0.908
same,PBM binding z-score,[9],-0.375
same,PBM binding z-score,[10],0.307
TCTGCTAGGTCAACGATGCTCAGCTAATCTGCTA,PBM binding z-score,[1],2.94
same,PBM binding z-score,[2],1.88
same,PBM binding z-score,[3],-0.569
same,PBM binding z-score,[4],1.22
same,PBM binding z-score,[5],-0.547
same,PBM binding z-score,[6],3.02
same,PBM binding z-score,[7],2.04
same,PBM binding z-score,[8],2.92
same,PBM binding z-score,[9],1.7
same,PBM binding z-score,[10],2.32
TCTTGTAGATCCGCAGGTTAAGAAAGCTGGCCAA,PBM binding z-score,[1],0.144
same,PBM binding z-score,[2],0.322
same,PBM binding z-score,[3],-0.25
same,PBM binding z-score,[4],0.303
same,PBM binding z-score,[5],-0.333
same,PBM binding z-score,[6],0.634
same,PBM binding z-score,[7],-0.592
same,PBM binding z-score,[8],1.34
same,PBM binding z-score,[9],2.55
same,PBM binding z-score,[10],1.87
CCTACTGGGCCACGAAAGGTCATTGATTCAGTGA,PBM binding z-score,[1],3.58
same,PBM binding z-score,[2],5.34
same,PBM binding z-score,[3],4.9
same,PBM binding z-score,[4],4.15
same,PBM binding z-score,[5],0.552
same,PBM binding z-score,[6],4.58
same,PBM binding z-score,[7],4.57
same,PBM binding z-score,[8],5.08
same,PBM binding z-score,[9],2.53
same,PBM binding z-score,[10],4.4
GCTGCTAGGTCAGGTTGGTCAGCTATCGGGTACG,PBM binding z-score,[1],1.38
same,PBM binding z-score,[2],0.811
same,PBM binding z-score,[3],-0.13
same,PBM binding z-score,[4],0.574
same,PBM binding z-score,[5],-0.138
same,PBM binding z-score,[6],1.42
same,PBM binding z-score,[7],0.304
same,PBM binding z-score,[8],1.19
same,PBM binding z-score,[9],-0.614
same,PBM binding z-score,[10],0.562
CCTACTGGGCCACGAAAGGTCAATGATTCAGTGA,PBM binding z-score,[1],3.22
same,PBM binding z-score,[2],4.61
same,PBM binding z-score,[3],2.93
same,PBM binding z-score,[4],3.95
same,PBM binding z-score,[5],-0.0572
same,PBM binding z-score,[6],4.44
same,PBM binding z-score,[7],4.52
same,PBM binding z-score,[8],4.6
same,PBM binding z-score,[9],1.66
same,PBM binding z-score,[10],3.59
AATACAGGGTCATCGTAGGCCAGAGAACGCACAG,PBM binding z-score,[1],7.44
same,PBM binding z-score,[2],6.64
same,PBM binding z-score,[3],2.11
same,PBM binding z-score,[4],4.8
same,PBM binding z-score,[5],1.09
same,PBM binding z-score,[6],6.16
same,PBM binding z-score,[7],7.11
same,PBM binding z-score,[8],6.17
same,PBM binding z-score,[9],2.74
same,PBM binding z-score,[10],5.08
ATCGAAAGGTCGAGGTGAGTGTAGAGAAAGGGAA,PBM binding z-score,[1],4.53
same,PBM binding z-score,[2],3.52
same,PBM binding z-score,[3],0.118
same,PBM binding z-score,[4],2.74
same,PBM binding z-score,[5],0.572
same,PBM binding z-score,[6],4.69
same,PBM binding z-score,[7],3.13
same,PBM binding z-score,[8],3.76
same,PBM binding z-score,[9],1.42
same,PBM binding z-score,[10],2.6
CAGCCTAGGTAAGGGCCAGTATAGGAGGAACGTT,PBM binding z-score,[1],-0.618
same,PBM binding z-score,[2],-0.931
same,PBM binding z-score,[3],-0.62
same,PBM binding z-score,[4],-1.05
same,PBM binding z-score,[5],-1.17
same,PBM binding z-score,[6],-0.738
same,PBM binding z-score,[7],-0.026
same,PBM binding z-score,[8],-0.51
same,PBM binding z-score,[9],-0.469
same,PBM binding z-score,[10],-0.635
